According to PubChem BioAssay (EPA / NIEHS):
More than one record can exist for a structure, and the calls need not agree. Active and inactive are the calls of the source. How the source made its calls: active means hit-call score of the fitted dose curve at least 0.9, where 1 is the maximum; inactive means score below 0.9.

Legend:
[1] = ATG_ISRE_CIS: Attagene CIS-FACTORIAL HepG2 Assay for human Interferon Regulatory Factor 1 (IRF1) binding to an Interferon-Stimulated Response Element (ISRE) (AID 2282948); details: HepG2 ISRE cis-reporter (Attagene), mRNA transcription readout; actives raise or lower the signal
How it was run: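 Transfected HepG2 (multiple reporter transcription units, cis elements) dosed 24 h. RNA → oligo(dT) RT → PCR → 6-FAM primer extension → HpaI → CE. DMSO = negative control/baseline.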

[2] = ATG_M_32_CIS: Attagene CIS-FACTORIAL HepG2 Assay for M32 Transcription Factor (Internal Marker) (AID 2282949); details: HepG2 Attagene cis-factorial M32 reporter, mRNA; actives raise or lower the signal;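 further: background control marker of the multiplexed CIS panel rather than a real target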
How it was run: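 Fluorescent capillary electrophoresis peaks of HpaI-digested, FAM-labelled RT-PCR reporter products give the signal. Source: transiently transfected human liver HepG2 cells, 24 h after chemical dosing; bidirectional fitting against DMSO.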

[3] = target: Hepatocyte nuclear factor 6 (Homo sapiens) (UniProt Q9UBC0); test: ATG_HNF6_CIS: Attagene CIS-FACTORIAL HepG2 Assay for human Hepatocyte Nuclear Factor 6 (HNF6) (AID 2282952); details: HepG2 Attagene cis-factorial HNF6 reporter transcription; actives raise or lower the signal
How it was run: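 HepG2 cells transiently transfected with cis-element-driven multiple reporter transcription units, dosed 24 h; reporter mRNA quantified by RT-PCR, FAM primer extension, HpaI digestion and capillary electrophoresis; bidirectional fit versus DMSO baseline.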

[4] = target: Heat shock factor protein 1 (Homo sapiens) (UniProt Q00613); test: ATG_HSE_CIS: Attagene CIS-FACTORIAL HepG2 Assay for human Heat Shock Transcription Factor 1 (HSE) (AID 2282953); details: HepG2 HSE cis-reporter, Attagene RNA transcription; actives raise or lower the signal
How it was run: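 Reporter mRNA induction in HepG2 is measured 24 h after dosing, using transiently transfected multiplexed cis-regulated reporter units. Signal comes from capillary electrophoresis of labelled RT-PCR products, with DMSO as negative control.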

[5] = ATG_MRE_CIS: Attagene CIS-FACTORIAL HepG2 Assay for human Metal Responsive Element (MRE) (AID 2282954); details: HepG2 MRE cis-reporter transcription, Attagene multiplex; actives raise or lower the signal
How it was run: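 HepG2 cells transiently transfected with cis-element-driven reporter units; mRNA measured 24 h after dosing. Reporter transcripts quantified by RT-PCR, FAM labelling, HpaI digestion and capillary electrophoresis; bidirectional fit versus DMSO.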

[6] = ATG_PBREM_CIS: Attagene CIS-FACTORIAL HepG2 Assay for human Phenobarbital-responsive Enhancer Module (PBREM) (AID 2282955); details: HepG2 PBREM cis-reporter, Attagene multiplexed transcription; actives raise or lower the signal
How it was run: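 Fluorescence of labelled reporter cDNA fragments, resolved by capillary electrophoresis, gives mRNA induction in transfected HepG2 cells treated for 24 h; DMSO serves as negative control and baseline.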

[7] = target: Paired box protein Pax-6 (Homo sapiens) (UniProt P26367); test: ATG_Pax6_CIS: Attagene CIS-FACTORIAL HepG2 Assay for human Paired Box 6 (PAX6) (AID 2282956); details: HepG2 CIS-FACTORIAL PAX6 reporter transcription, RNA readout; actives raise or lower the signal
How it was run: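 Transient MRTU transfection of HepG2 → compound exposure 24 h → TriZol RNA, oligo(dT) RT → PCR, 6-FAM primer extension, HpaI cut → capillary electrophoresis; activity fitted both directions against DMSO.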

[8] = ATG_PXRE_CIS: Attagene CIS-FACTORIAL HepG2 Assay for human Pregnane X Receptor Element (PXRE) (AID 2282957); details: HepG2 Attagene CIS-FACTORIAL PXRE reporter, mRNA; actives raise or lower the signal
How it was run: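 HepG2 cells transiently transfected with cis-regulated multiple reporter transcription units; endogenous factor activity measured as reporter mRNA 24 h after dosing. RT-PCR, fluorescent primer extension, HpaI digestion, capillary electrophoresis; bidirectional fit versus DMSO baseline.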

[9] = target: Hypoxia-inducible factor 1-alpha (Homo sapiens) (UniProt Q16665); test: ATG_HIF1a_CIS: Attagene CIS-FACTORIAL HepG2 Assay for human Hypoxia Inducible Factor 1 (HIF1A) (AID 2282951); details: HepG2 Attagene cis-factorial HIF1a reporter transcription; actives raise or lower the signal
How it was run: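 Measures endogenous transcription-factor activity through cis-regulated reporter mRNA in HepG2. Cells dosed 24 h; transcripts quantified by RT-PCR with 6-FAM-labelled products separated by capillary electrophoresis; DMSO serves as negative control.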

[10] = ATG_M_06_CIS: Attagene CIS-FACTORIAL HepG2 Assay for M06 Transcription Factor (Internal Marker) (AID 2282950); details: HepG2 Attagene CIS-FACTORIAL M06 internal marker reporter; actives raise or lower the signal
How it was run: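 Measured 24 h post-dosing in transiently transfected HepG2 cells, this internal-marker endpoint reports reporter mRNA via RT-PCR with fluorescent primer extension and capillary electrophoresis. DMSO served as negative control and baseline for bidirectional fitting.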

Measured: AC50

Hepatocyte nuclear factor 6 (Homo sapiens), sequence (Q9UBC0 whole entry, looked up): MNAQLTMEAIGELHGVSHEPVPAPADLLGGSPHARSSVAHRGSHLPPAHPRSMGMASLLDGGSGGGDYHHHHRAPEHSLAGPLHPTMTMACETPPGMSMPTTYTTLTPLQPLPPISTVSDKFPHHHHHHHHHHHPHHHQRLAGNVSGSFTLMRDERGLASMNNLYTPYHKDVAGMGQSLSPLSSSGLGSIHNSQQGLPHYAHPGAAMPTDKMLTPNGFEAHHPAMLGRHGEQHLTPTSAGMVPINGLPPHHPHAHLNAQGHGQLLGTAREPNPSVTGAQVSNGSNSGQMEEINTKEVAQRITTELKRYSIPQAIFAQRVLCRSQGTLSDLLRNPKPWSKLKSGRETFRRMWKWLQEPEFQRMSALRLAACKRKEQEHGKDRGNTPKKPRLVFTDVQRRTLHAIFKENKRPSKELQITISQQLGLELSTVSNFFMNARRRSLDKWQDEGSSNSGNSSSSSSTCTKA
Paired box protein Pax-6 (Homo sapiens), sequence (P26367 whole entry, looked up): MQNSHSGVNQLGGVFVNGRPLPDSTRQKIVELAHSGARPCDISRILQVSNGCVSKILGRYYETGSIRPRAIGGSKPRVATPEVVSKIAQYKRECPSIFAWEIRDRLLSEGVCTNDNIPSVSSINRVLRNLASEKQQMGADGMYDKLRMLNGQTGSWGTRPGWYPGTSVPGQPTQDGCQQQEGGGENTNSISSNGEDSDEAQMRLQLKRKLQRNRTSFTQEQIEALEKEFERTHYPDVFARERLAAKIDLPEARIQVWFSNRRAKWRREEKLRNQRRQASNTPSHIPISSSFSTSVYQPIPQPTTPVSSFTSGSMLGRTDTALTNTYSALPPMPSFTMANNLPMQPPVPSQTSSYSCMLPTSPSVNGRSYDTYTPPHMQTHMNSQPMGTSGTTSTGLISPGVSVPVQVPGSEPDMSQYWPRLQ
Hypoxia-inducible factor 1-alpha (Homo sapiens), sequence (Q16665 whole entry, looked up): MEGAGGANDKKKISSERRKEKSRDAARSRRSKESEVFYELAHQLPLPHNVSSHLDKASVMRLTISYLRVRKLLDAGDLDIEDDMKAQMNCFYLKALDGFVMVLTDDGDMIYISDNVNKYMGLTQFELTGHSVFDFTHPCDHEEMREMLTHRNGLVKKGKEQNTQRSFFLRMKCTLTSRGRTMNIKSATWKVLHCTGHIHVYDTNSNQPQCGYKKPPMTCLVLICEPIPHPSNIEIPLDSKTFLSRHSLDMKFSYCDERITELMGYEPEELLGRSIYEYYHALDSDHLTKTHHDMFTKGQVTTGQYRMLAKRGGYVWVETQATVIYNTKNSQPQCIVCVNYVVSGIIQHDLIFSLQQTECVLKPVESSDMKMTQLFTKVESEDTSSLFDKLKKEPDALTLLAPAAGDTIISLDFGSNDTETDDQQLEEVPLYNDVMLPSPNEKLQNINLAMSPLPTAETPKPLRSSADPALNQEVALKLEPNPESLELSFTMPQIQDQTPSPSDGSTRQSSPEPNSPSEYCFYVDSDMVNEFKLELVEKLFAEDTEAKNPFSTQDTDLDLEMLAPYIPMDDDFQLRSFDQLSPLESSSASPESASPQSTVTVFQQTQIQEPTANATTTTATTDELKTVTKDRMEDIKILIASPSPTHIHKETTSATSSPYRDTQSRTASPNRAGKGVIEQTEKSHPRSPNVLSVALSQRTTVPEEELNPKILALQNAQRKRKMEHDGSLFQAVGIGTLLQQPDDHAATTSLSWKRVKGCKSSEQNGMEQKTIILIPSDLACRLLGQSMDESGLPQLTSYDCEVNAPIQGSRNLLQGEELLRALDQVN
Heat shock factor protein 1 (Homo sapiens), sequence (Q00613 whole entry, looked up): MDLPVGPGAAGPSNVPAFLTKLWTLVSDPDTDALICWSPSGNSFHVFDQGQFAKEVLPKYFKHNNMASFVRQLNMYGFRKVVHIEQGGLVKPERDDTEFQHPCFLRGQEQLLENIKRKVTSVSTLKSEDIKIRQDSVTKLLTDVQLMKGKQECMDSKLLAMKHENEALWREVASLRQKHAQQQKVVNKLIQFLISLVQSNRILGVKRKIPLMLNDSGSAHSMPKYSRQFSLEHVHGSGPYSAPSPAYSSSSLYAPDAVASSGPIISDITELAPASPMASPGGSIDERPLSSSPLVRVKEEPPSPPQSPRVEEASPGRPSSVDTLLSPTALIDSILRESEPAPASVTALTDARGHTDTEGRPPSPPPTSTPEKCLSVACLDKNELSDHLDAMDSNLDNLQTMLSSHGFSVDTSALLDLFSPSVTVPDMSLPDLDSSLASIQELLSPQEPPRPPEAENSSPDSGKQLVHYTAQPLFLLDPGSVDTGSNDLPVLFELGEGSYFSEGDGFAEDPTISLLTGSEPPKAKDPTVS

Cc1c([N+](=O)[O-])c(C)c([N+](=O)[O-])c(C(C)(C)C)c1[N+](=O)[O-]
active: [1] 22.5 µM | [5] 64.1 µM | [8] 1.54 µM
inactive: [2] | [3] | [4] | [6] | [7]

CCOc1cc(C=O)ccc1O
inactive: [1] | [2] | [9] | [3] | [4] | [6] | [7] | [8]

Clc1ccc(C(Cl)(Cl)Cl)cn1
inactive: [1] | [2] | [9] | [3] | [4] | [5]
active: [8] 14.1 µM

OC(Cc1ccccc1Cl)(Cn1cncn1)C1(Cl)CC1 (configuration not stated)
active: [5] 37.3 µM | [6] 19.8 µM | [8] 8.32 µM
inactive: [1] | [2] | [9] | [3] | [4] | [7]

OC(Cc1ccccc1Cl)(Cn1[nH]cnc1=S)C1(Cl)CC1 (configuration not stated)
active: [1] 100 µM | [4] 140 µM | [5] 77.6 µM | [6] 21.7 µM | [8] 4.27 µM
inactive: [2] | [3] | [7]

O=S(=O)(C(Cl)(Cl)Cl)C(Cl)(Cl)Cl
inactive: [2] | [3] | [6]
active: [1] 16.4 µM | [4] 7.93 µM | [5] 16.5 µM | [7] 16 µM | [8] 11.1 µM

CCCSP(=S)(OCC)Oc1ccc(SC)cc1 (configuration not stated)
active: [6] 2.14 µM | [8] 2.92 µM
inactive: [1] | [2] | [3] | [4] | [5] | [7]

BrCCCCBr
inactive: [1] | [2] | [9] | [3] | [4] | [5] | [7] | [8]

Oc1cc(Cl)c(Cl)cc1Cl
inactive: [1] | [2] | [9] | [3] | [4]
active: [5] 63 µM | [7] 54 µM | [8] 25.8 µM

CC1(C)[C@H](/C=C2\CCSC2=O)[C@@H]1C(=O)OCc1coc(Cc2ccccc2)c1
inactive: [1] | [2] | [3] | [4]
active: [9] 12.9 µM | [5] 19.8 µM | [6] 0.313 µM | [7] 11.1 µM | [8] 0.143 µM

CC1(C)COP(Oc2ccccc2)OC1
inactive: [1] | [2] | [3] | [4] | [5] | [6] | [7] | [8]

COc1ccc(N)cc1
active: [9] 181 µM
inactive: [1] | [2] | [9] | [3] | [5] | [7] | [8]

CCOP(=S)(OCC)OP(=S)(OCC)OCC
active: [8] 1.11 µM
inactive: [1] | [2] | [10] | [3] | [6]

O=C(O)C1(c2ccc3c(c2)OC[C@H](Cc2ccc(-c4ccccc4)cc2)[C@H]3O)CCCC1
inactive: [2] | [9] | [3] | [4] | [6] | [7] | [8]
active: [1] 2.83 µM | [5] 2.85 µM
